Some test systems named below: RPMI-8226 leukemia; OVCAR-8 ovarian; SK-OV-3 ovarian; IGROV1 ovarian; OVCAR-3 ovarian; HS 578T breast; NCI/ADR-RES ovarian.
Assay in all cases: NCI-60 one-dose screen, 48 h (100 = growth as untreated, 0 = no growth, -100 = all killed)
For a further experiment, the system named is SR leukemia. As to conditions: 10 µM unless noted.
The next experiment has as its system OVCAR-5 ovarian. The note with it: 10 µM unless noted.
The subject of a further experiment is OVCAR-4 ovarian. As to conditions: 10 µM unless noted.

Where “and” joins values, the source holds several entries; their conditions need not be identical. Equal entries are not always repeated. About 83,000 compounds went through this panel and 20% of them were active in at least one assay; those are over-represented in the sample as a whole.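 Cells were grown in 96-well plates and exposed to the test compound at a single concentration for 48 hours; results are reported as percent growth, with values below 10 considered active.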 Calls of active or inactive are those of the source.

With `Cc1cc2nc3ccc(=[N+](C)C)cc-3sc2cc1N`, the growth in the experiment on SR leukemia is -4.11% (active); with RPMI-8226 leukemia (10 µM unless noted), -10.3% (active) and -38.2% (active); in the experiment on OVCAR-8 ovarian (10 µM unless noted), 4.72% (active) and 7.29% (active); in the experiment with OVCAR-5 ovarian, -57.5% (active) and -0.424% (active); in the experiment on OVCAR-4 ovarian, 8.09% (active); in the experiment with SK-OV-3 ovarian (10 µM unless noted), 8.62% (active) and 45.8% (inactive). For the same compound, the growth in the experiment with IGROV1 ovarian (10 µM unless noted) is -55.6% (active) and 10.3% (inactive); in the experiment with OVCAR-3 ovarian (10 µM unless noted) it was -15.2% (active) and -44% (active); in the experiment on HS 578T breast (10 µM unless noted) it was 41.1% (inactive) and -0.376% (active); in the experiment on NCI/ADR-RES ovarian (10 µM unless noted) it was 1.81% (active) and 2.67% (active).

With `O=c1[nH]c(=O)n(C2OC(CO)C(O)C2O)cc1I` (stereo not given), the growth in the experiment on SR leukemia was 96.1% (inactive) and 114% (inactive); with RPMI-8226 leukemia (10 µM unless noted), 107% (inactive); with OVCAR-8 ovarian (10 µM unless noted), 98.9% (inactive) and 95.7% (inactive); in the experiment with OVCAR-5 ovarian, 107% (inactive) and 104% (inactive); in the experiment on OVCAR-4 ovarian, 100% (inactive) and 102% (inactive); in the experiment with SK-OV-3 ovarian (10 µM unless noted), 110% (inactive) and 102% (inactive). In addition, the growth in the experiment with IGROV1 ovarian (10 µM unless noted) is 103% (inactive) and 106% (inactive); in the experiment with OVCAR-3 ovarian (10 µM unless noted), 117% (inactive) and 121% (inactive); in the experiment with HS 578T breast (10 µM unless noted), 108% (inactive) and 98.3% (inactive); with NCI/ADR-RES ovarian (10 µM unless noted) it was 109% (inactive) and 97.4% (inactive).

Turning to `C=CCN1C(=O)c2ccccc2C1=O`, the growth in the experiment with SR leukemia is 99.9% (inactive); in the experiment with RPMI-8226 leukemia (10 µM unless noted) it was 92.9% (inactive); with OVCAR-8 ovarian (10 µM unless noted), 97.5% (inactive); in the experiment with OVCAR-5 ovarian, 102% (inactive); in the experiment with OVCAR-4 ovarian, 107% (inactive); in the experiment on SK-OV-3 ovarian (10 µM unless noted) it was 105% (inactive). Moreover, the growth is 98.7% (inactive) in the experiment on IGROV1 ovarian (10 µM unless noted), 110% (inactive) with OVCAR-3 ovarian (10 µM unless noted), 99.8% (inactive) with HS 578T breast (10 µM unless noted) and 96% (inactive) in the experiment on NCI/ADR-RES ovarian (10 µM unless noted).

Regarding `O=C1CCC(=O)N1CC1CC2CCC1C2` (stereo not given), the growth was 84.7% (inactive) and 78.9% (inactive) in the experiment on SR leukemia; 71.3% (inactive) and 114% (inactive) in the experiment with RPMI-8226 leukemia (10 µM unless noted); 98.8% (inactive) and 96.1% (inactive) in the experiment with OVCAR-8 ovarian (10 µM unless noted); 93.8% (inactive) and 90.8% (inactive) with OVCAR-5 ovarian; 91.1% (inactive) and 97.4% (inactive) in the experiment with OVCAR-4 ovarian; -56.3% (active) and 84% (inactive) with SK-OV-3 ovarian (10 µM unless noted). In addition, the growth in the experiment with IGROV1 ovarian (10 µM unless noted) was 105% (inactive) and 107% (inactive); in the experiment with OVCAR-3 ovarian (10 µM unless noted), 106% (inactive) and 101% (inactive); in the experiment with HS 578T breast (10 µM unless noted), 115% (inactive) and 102% (inactive); in the experiment on NCI/ADR-RES ovarian (10 µM unless noted) it was 110% (inactive) and 104% (inactive).

As to `CC(C)(C)C1CCC(=NO)CC1` (stereo not given), the growth was 116% (inactive) with SR leukemia; 92.5% (inactive) in the experiment with RPMI-8226 leukemia (10 µM unless noted); 91.9% (inactive) in the experiment with OVCAR-8 ovarian (10 µM unless noted); 90.3% (inactive) with OVCAR-5 ovarian; 97.3% (inactive) in the experiment with OVCAR-4 ovarian; 101% (inactive) in the experiment with SK-OV-3 ovarian (10 µM unless noted). Besides, the growth was 99.5% (inactive) with IGROV1 ovarian (10 µM unless noted), 104% (inactive) with OVCAR-3 ovarian (10 µM unless noted), 102% (inactive) in the experiment with HS 578T breast (10 µM unless noted) and 103% (inactive) in the experiment on NCI/ADR-RES ovarian (10 µM unless noted).

For `CC(=O)c1cccc(OC(=O)c2ccccc2)c1`, the growth in the experiment on SR leukemia is 65.6% (inactive); in the experiment with RPMI-8226 leukemia (10 µM unless noted), 100% (inactive); in the experiment on OVCAR-8 ovarian (10 µM unless noted), 99% (inactive); in the experiment with OVCAR-5 ovarian, 104% (inactive); with OVCAR-4 ovarian, 92.7% (inactive); in the experiment on SK-OV-3 ovarian (10 µM unless noted) it was 97.6% (inactive). The growth was 114% (inactive) in the experiment with IGROV1 ovarian (10 µM unless noted), 124% (inactive) in the experiment on OVCAR-3 ovarian (10 µM unless noted), 105% (inactive) in the experiment with HS 578T breast (10 µM unless noted) and 96% (inactive) with NCI/ADR-RES ovarian (10 µM unless noted).

As for `CCc1ccc(OC(=O)CCl)cc1`, the growth is 101% (inactive) in the experiment on SR leukemia; 111% (inactive) in the experiment on RPMI-8226 leukemia (10 µM unless noted); 101% (inactive) in the experiment on OVCAR-8 ovarian (10 µM unless noted); 107% (inactive) in the experiment on OVCAR-5 ovarian; 95.6% (inactive) in the experiment on OVCAR-4 ovarian; 112% (inactive) with SK-OV-3 ovarian (10 µM unless noted). The growth with IGROV1 ovarian (10 µM unless noted) is 108% (inactive); in the experiment with OVCAR-3 ovarian (10 µM unless noted) it was 104% (inactive); with HS 578T breast (10 µM unless noted), 110% (inactive); in the experiment with NCI/ADR-RES ovarian (10 µM unless noted) it was 103% (inactive).

For `COc1ccccc1OCC(O)CO` (stereo not given), the growth was 116% (inactive) and 124% (inactive) in the experiment with SR leukemia; 76.7% (inactive) in the experiment with RPMI-8226 leukemia (10 µM unless noted); 115% (inactive) and 104% (inactive) in the experiment on OVCAR-8 ovarian (10 µM unless noted); 103% (inactive) in the experiment with OVCAR-5 ovarian; 110% (inactive) and 101% (inactive) with OVCAR-4 ovarian; 106% (inactive) and 121% (inactive) in the experiment on SK-OV-3 ovarian (10 µM unless noted). In addition, the growth in the experiment with IGROV1 ovarian (10 µM unless noted) is 123% (inactive) and 114% (inactive); in the experiment with OVCAR-3 ovarian (10 µM unless noted) it was 107% (inactive) and 125% (inactive); in the experiment on HS 578T breast (10 µM unless noted) it was 61.7% (inactive) and 107% (inactive); in the experiment with NCI/ADR-RES ovarian (10 µM unless noted) it was 100% (inactive) and 107% (inactive).

For `c1ccc2c[n+](Cc3ccc4ccccc4n3)ccc2c1`, the growth in the experiment on SR leukemia was 98.1% (inactive); with RPMI-8226 leukemia (10 µM unless noted) it was 57.2% (inactive); with OVCAR-8 ovarian (10 µM unless noted), 69% (inactive); in the experiment on OVCAR-5 ovarian it was 105% (inactive); with OVCAR-4 ovarian, 67.1% (inactive); in the experiment with SK-OV-3 ovarian (10 µM unless noted), 88.5% (inactive). Moreover, the growth with IGROV1 ovarian (10 µM unless noted) is 80.5% (inactive); with OVCAR-3 ovarian (10 µM unless noted), 62.1% (inactive); in the experiment with HS 578T breast (10 µM unless noted) it was 86.2% (inactive); in the experiment on NCI/ADR-RES ovarian (10 µM unless noted), 102% (inactive).

Take `COc1ccc(CCO)cc1`: the growth in the experiment on SR leukemia was 75.6% (inactive); with RPMI-8226 leukemia (10 µM unless noted), 110% (inactive); in the experiment on OVCAR-8 ovarian (10 µM unless noted) it was 101% (inactive); in the experiment on OVCAR-5 ovarian it was 103% (inactive); in the experiment with OVCAR-4 ovarian, 111% (inactive); in the experiment with SK-OV-3 ovarian (10 µM unless noted) it was 109% (inactive). Besides, the growth is 99.6% (inactive) in the experiment on IGROV1 ovarian (10 µM unless noted), 111% (inactive) in the experiment with OVCAR-3 ovarian (10 µM unless noted), 98.2% (inactive) with HS 578T breast (10 µM unless noted) and 108% (inactive) in the experiment with NCI/ADR-RES ovarian (10 µM unless noted).

Consider `Nc1ccc2ccc(NS(=O)(=O)N3CCCCC3)cc2c1`, for which the growth with SR leukemia is 6.48% (active); in the experiment with RPMI-8226 leukemia (10 µM unless noted) it was 46% (inactive); in the experiment with OVCAR-8 ovarian (10 µM unless noted) it was 34.2% (inactive); in the experiment on OVCAR-5 ovarian, 56.1% (inactive); in the experiment with OVCAR-4 ovarian it was 39.2% (inactive); in the experiment with SK-OV-3 ovarian (10 µM unless noted), 31.8% (inactive). Besides, the growth in the experiment with IGROV1 ovarian (10 µM unless noted) is 76.3% (inactive); in the experiment with OVCAR-3 ovarian (10 µM unless noted), -9.56% (active); in the experiment with HS 578T breast (10 µM unless noted) it was 20.9% (inactive); in the experiment on NCI/ADR-RES ovarian (10 µM unless noted) it was -24.8% (active).

In the case of `O=c1ccn2c(n1)OC1CC2OC1COC(c1ccccc1)(c1ccccc1)c1ccccc1` (stereo not given), the growth is 46.1% [100 µM] (inactive) with SR leukemia; 106% (inactive) with RPMI-8226 leukemia (10 µM); 58.2% (inactive) in the experiment on RPMI-8226 leukemia (100 µM); 98.7% (inactive) with OVCAR-8 ovarian (10 µM); 84.6% (inactive) in the experiment with OVCAR-8 ovarian (100 µM); 101% (inactive) with SK-OV-3 ovarian (10 µM). Also, the growth with SK-OV-3 ovarian (100 µM) is 70.9% (inactive); in the experiment with IGROV1 ovarian (10 µM), 115% (inactive); in the experiment with IGROV1 ovarian (100 µM), 85.4% (inactive); with OVCAR-3 ovarian (10 µM), 126% (inactive); in the experiment on OVCAR-3 ovarian (100 µM) it was 102% (inactive); with HS 578T breast (10 µM), 121% (inactive). Further, the growth in the experiment with HS 578T breast (100 µM) is 95.1% (inactive); in the experiment with NCI/ADR-RES ovarian (10 µM), 112% (inactive); in the experiment with NCI/ADR-RES ovarian (100 µM), 103% (inactive).

Values taken from PubChem BioAssay (NCI).
